Compound activity as filed in PubChem.
hcDAF-12 act = activators of H. contortus DAF-12 nuclear receptor. HEK293 hcDAF-12 lit1-tk-luc reporter, luminescence; 0% DMSO, 100% Δ7-dafachronic acid. activation, % at 6.8 µM. hit rate 1.4% among 370,000. AID 652067;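 active = activation above the mean of all tested compounds plus 3 SD, cut at about 5.5% in these data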
hgDAF-12 ag = agonists of H. glycines DAF-12 nuclear receptor. hit rate 1.8% among 370,000. HEK293 GAL4-hgDAF12 UAS-luciferase reporter, agonist luminescence; normalized to butyrate control. activation, % at 6.8 µM;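 active = activation above a cutoff set at the mean of all screened compounds plus 3 SD, cut at about 10% in these data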
DAX1 inh-1 = inhibits human nuclear receptor DAX1. hit rate 0.99% among 340,000. inhibition, % at 6.75 µM. AID 504766. HEK293 Gal4-DAX1 luciferase reporter, luminescence. P51843;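 active = inhibition above the mean over all tested compounds plus 3 SD, cut at about 4.2% in these data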;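 also: inhibition shows as a rise in luminescence from relieved DAX1 repression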
Target sequence (P51843 207-470 limits assumed): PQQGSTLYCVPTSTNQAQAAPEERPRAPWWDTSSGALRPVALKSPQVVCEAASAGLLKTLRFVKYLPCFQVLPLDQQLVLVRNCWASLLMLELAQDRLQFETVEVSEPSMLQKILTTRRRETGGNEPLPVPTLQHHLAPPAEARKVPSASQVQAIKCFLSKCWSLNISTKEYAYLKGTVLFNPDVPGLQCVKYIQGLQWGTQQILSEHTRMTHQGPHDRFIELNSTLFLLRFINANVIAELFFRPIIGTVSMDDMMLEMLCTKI
ssDAF-12 act = S. stercoralis DAF-12 activation, primary screen; HEK293 ssDAF-12/GRIP1 lit1-tk-luc reporter, luminescence; % of 3 µM dafachronic acid response; activation, % at 6.8 µM; hit rate 1% among 370,000; AID 652126;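 active = activation above the mean over all tested compounds plus 3 SD, cut at about 0.9% in these data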
DAX1 inh-2 = inhibitors of DAX1 repression of SF-1 activated StAR promoter; HEK293T StAR-luciferase reporter, SF-1/DAX-1 repression relief; inhibition, % at 6.8 µM; hit rate 1.1% among 370,000; AID 652010;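 active = inhibition above the mean over all tested compounds plus 3 SD, cut at about 3.6% in these data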;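 also: higher inhibition means more luminescence from relief of DAX-1 repression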
A number is an active result; - = inactive; . = no result shown. A selection: hits, their analogues and other compounds. The true share with any hit is near 4.1%.

SMILES	hcDAF-12 act	hgDAF-12 ag	DAX1 inh-1	ssDAF-12 act	DAX1 inh-2
c1cncc(Oc2ccc(NCCc3c[nH]c4ccccc34)cc2)c1	-	-	.	-	-
CCc1n[nH]c(=S)n1/N=C/c1ccc2c(c1)OCO2	-	-	4.8	-	-
C#CCn1c2ccccc2c(=O)n1C(C)C	-	-	.	-	-
O=C1C[C@@H]2CCN3C(=O)CCC[C@@H]([C@H]23)[C@@H]1Cc1ccccc1	-	-	-	-	3.9
Cc1csc(NC(=O)c2ccc(COc3ccc(Cl)c(Cl)c3)o2)n1	-	-	.	-	-
Cc1nc(N)nc(COc2ccccc2)n1	-	-	8.4	-	-
Cc1ccc(CN2CCCCC(NC(=O)c3ccc(C)cc3)C2=O)cc1 (centres undefined)	-	-	.	-	-
Cc1ccnc2nc(C(=O)OCC(=O)c3ccc(NC(=O)CC(C)C)cc3)nn12	-	-	5.5	-	-
O=C(N/N=C/C=C\c1ccco1)c1cccs1	-	-	.	1.3	-
COc1ccc(-c2cn3cc([N+](=O)[O-])ccc3n2)cc1OC	-	-	-	-	-
Cc1cc(NC(=O)CCc2c[nH]c3ccccc23)ccc1Nc1cccnc1	-	-	.	-	-
CCC(=O)Nc1nc2ccc3sc(C)nc3c2s1	-	-	-	-	-
COC(=O)C1=C(C)N(Cc2cccc(C(F)(F)F)c2)C(=NCc2ccccc2C(F)(F)F)NC1c1cccc(C(F)(F)F)c1 (centres undefined)	-	-	.	-	-
C#CCSc1nc(=O)c2cccnc2n1-c1ccc(C)cc1	-	-	4.5	-	-
COc1cccc(NC(=O)c2cccc(OC)c2OC)c1	-	12	-	-	-
CCN(C(=O)[C@@H](C)[C@@H](O)c1ccc(C(C)=O)cc1)c1ccccc1	-	-	.	-	-
CO[C@H]([C@H](C)/C=C/N(C)C=O)[C@@H](C)C(O)CC[C@H](C)[C@H](O)[C@H](C)[C@H]1OC(=O)/C=C/C(C)=C/C[C@H](O)C[C@@H]2C=CC[C@@H](C[C@H](OC)[C@@]3(CO3)[C@@H](OC)C[C@@H](OC)[C@@H]1C)O2 (some centres undefined)	-	-	.	-	.
CCn1c(SCC#N)nc2ccccc2c1=O	-	-	5.2	-	-
Cc1cccn2c(=O)c3cc(C(=O)NC(C)c4ccccc4)c(=N)n(CCCn4ccnc4)c3nc12 (centres undefined)	-	11	-	-	-
O=c1c2sc(-c3ccccc3)cc2nc2n1CCC2	5.8	13	-	0.9	4.3
CCOC(=O)c1c(C)[nH]c(C(=O)OCCOc2ccccc2C)c1C	-	11	-	-	-
COc1ccc(CNS(=O)(=O)/C=C/c2ccc(F)cc2CNC(=O)OC(C)(C)C)cc1	-	-	.	-	-
CCOC(=O)CC[C@H]1CC[C@]2(CCCN(C(=O)C(C)(C)C)C2)O1	-	-	.	-	-
O=C(NCc1ccccc1)C(c1ccncc1)n1c(=O)c(-c2cc3ccccc3[nH]2)nc2ccccc21 (centres undefined)	5.7	-	.	2.7	-
C#CCOCC1CN(c2ccccc2)C(=O)O1 (centres undefined)	-	-	4.2	-	-
SMILES	hcDAF-12 act	hgDAF-12 ag	DAX1 inh-1	ssDAF-12 act	DAX1 inh-2
O=C(Nc1ccccc1)c1cnc2n(c1=O)CCS2	6.1	-	-	-	-
CC(C)C(=O)N/N=C/c1ccc(OCc2ccccc2)cc1	-	-	-	-	-
Cc1cc(C(=O)N/N=C/c2ccc([N+](=O)[O-])cc2)c(C)o1	-	11	-	-	-
O=c1[nH]c2ccccc2c(O)c1Cc1ccccc1	-	-	4.7	-	-
O=C(COC(=O)/C=C/c1cccs1)Nc1nc(-c2ccccc2)cs1	5.8	-	-	-	-
COc1cccc(NC(=S)NC(=O)Cc2ccccc2)c1	-	-	5.6	-	-
CCC(=O)Nc1ccc(C(=O)COC(=O)c2nc3nccc(C)n3n2)cc1	-	-	-	-	-
COc1cccc(C(=O)Nc2cccc(NC(=O)c3ccccc3Cl)c2)c1	-	-	-	-	-
Cn1c(=O)c(C(=O)c2ccccc2)nc2ccccc21	-	-	-	-	-
